Data on 4 molecules can be found in PubChem BioAssay (EPA / NIEHS).

Active and inactive are the calls of the source. How the source made its calls: active means hit-call score of the fitted dose curve at least 0.9, where 1 is the maximum; inactive means score below 0.9.

Common to all, as to conditions: mRNA level, 48 h; actives raise or lower the signal
Read-out in assay [1]: CFLAR gene, CFLAR (gene 8837)
The assay is described as follows: LTEA_HepaRG_CFLAR: Life Technologies and Expression Analysis (LTEA) Assay for CFLAR gene using HepaRG (AID 2283455). A digest of the protocol: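 Differentiated HepaRG cells in serum-free induction medium were exposed 48 h in duplicate to eight half-log concentrations up to 100 uM in 0.5% DMSO; mRNA measured by TaqMan qRT-PCR, normalized to ACTB, GAPDH, POLR2A; bidirectional fitting versus DMSO.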

Read-out in assay [2]: Forkhead box O1 (FOXO1), FOXO1 (gene 2308)
The assay is described as follows: LTEA_HepaRG_FOXO1: Life Technologies and Expression Analysis (LTEA) Assay for Forkhead box O1 (FOXO1) using HepaRG (AID 2283456). A digest of the protocol: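 Differentiated HepaRG cells, in serum-free induction medium with 0.5% DMSO, exposed 48 h in duplicate to 8-point half-log series from 100 uM. FOXO1 mRNA measured by TaqMan qRT-PCR, normalized to ACTB, GAPDH, POLR2A; bidirectional fit versus DMSO.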

Read-out in assay [3]: growth arrest and DNA damage 45 (GADD45A), GADD45A (gene 1647)
The assay is described as follows: LTEA_HepaRG_GADD45A: Life Technologies and Expression Analysis (LTEA) Assay for growth arrest and DNA damage 45 (GADD45A) using HepaRG (AID 2283458). A digest of the protocol: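 Differentiated HepaRG cells exposed 48 h in serum-free induction medium to 8 concentrations, top 100 uM in half-log steps, 0.5% DMSO. GADD45A mRNA quantified by qRT-PCR, normalized to ACTB, GAPDH and POLR2A; bidirectional fit versus DMSO.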

Read-out in assay [4]: Forkhead box O3 (FOXO3), FOXO3 (gene 2309)
Description: LTEA_HepaRG_FOXO3: Life Technologies and Expression Analysis (LTEA) Assay for Forkhead box O3 (FOXO3) using HepaRG (AID 2283459). A digest of the protocol: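 Differentiated human HepaRG cells, 48 h post-plating, exposed in duplicate for 48 h in serum-free induction medium; 8-point half-log series from 100 uM in 0.5% DMSO. FOXO3 mRNA by TaqMan qRT-PCR, normalized to ACTB/GAPDH/POLR2A; bidirectional fit versus DMSO.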

Read-out in assay [5]: ABC Transporter (ABCB1), ABCB1 (gene 5243)
Description: LTEA_HepaRG_ABCB1: Life Technologies and Expression Analysis (LTEA) Assay for ABC Transporter (ABCB1) using HepaRG (AID 2283460). A digest of the protocol: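 HepaRG cells exposed in duplicate for 48 h in serum-free induction medium to eight half-log concentrations up to 100 uM in 0.5% DMSO. ABCB1 mRNA quantified by qRT-PCR, normalised to ACTB, GAPDH and POLR2A; fitted bidirectionally versus DMSO.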

Read-out in assay [6]: growth arrest and DNA damage 45 (GADD45B), GADD45B (gene 4616)
Description: LTEA_HepaRG_GADD45B: Life Technologies and Expression Analysis (LTEA) Assay for growth arrest and DNA damage 45 (GADD45B) using HepaRG (AID 2283461). A digest of the protocol:
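Transcript level quantified by Fluidigm TaqMan qRT-PCR with three housekeeping genes for normalization, analyzed for up- or down-regulation against 0.5% DMSO. HepaRG cultures dosed 48 h at eight half-log concentrations up to 100 uM, duplicates.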

Read-out in assay [7]: ABC Transporter (ABCC3), ABCC3 (gene 8714)
Description: LTEA_HepaRG_ABCC3: Life Technologies and Expression Analysis (LTEA) Assay for ABC Transporter (ABCC3) using HepaRG (AID 2283462). A digest of the protocol:
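Transcript level by TaqMan qRT-PCR, normalised to three housekeeping genes, fitted in both directions relative to vehicle. Chemicals tested in duplicate at eight half-log concentrations up to 100 uM for 48 h on HepaRG cells (0.5% DMSO).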

Read-out in assay [8]: ABC Transporter (ABCB11), ABCB11 (gene 8647)
Description: LTEA_HepaRG_ABCB11: Life Technologies and Expression Analysis (LTEA) Assay for ABC Transporter (ABCB11) using HepaRG (AID 2283463). A digest of the protocol:
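Differentiated human HepaRG cells in serum-free induction medium, dosed in duplicate for 48 h. Eight-point half-log series from 100 uM in 0.5% DMSO; ABCB11 mRNA by qRT-PCR, normalized to ACTB, GAPDH, POLR2A, fitted bidirectionally versus DMSO.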

Read-out in assay [9]: ABC Transporter (ABCC2), ABCC2 (gene 1244)
Description: LTEA_HepaRG_ABCC2: Life Technologies and Expression Analysis (LTEA) Assay for ABC Transporter (ABCC2) using HepaRG (AID 2283464). A digest of the protocol: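 Endpoint is ABCC2 transcript level from qRT-PCR, normalized to three housekeeping genes and fitted bidirectionally relative to DMSO. Human HepaRG cells received test chemical for 48 h at up to 100 uM (8 points, half-log steps, 0.5% DMSO), duplicate wells.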

Read-out in assay [10]: Broad substrate specificity ATP-binding cassette transporter ABCG2 (Homo sapiens) (UniProt Q9UNQ0)
The assay is described as follows: LTEA_HepaRG_ABCG2: Life Technologies and Expression Analysis (LTEA) Assay for ABC Transporter (ABCG2) using HepaRG (AID 2283465). A digest of the protocol: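 Differentiated HepaRG cells were exposed for 48 h in serum-free induction medium to 8 half-log concentrations, top 100 uM, in 0.5% DMSO. ABCG2 mRNA was measured by qRT-PCR, normalized to ACTB, GAPDH and POLR2A, with bidirectional fitting versus DMSO.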

Read-out in assay [11]: ATP-citrate lyase (ACLY), ACLY (gene 47)
Description: LTEA_HepaRG_ACLY: Life Technologies and Expression Analysis (LTEA) Assay for ATP-citrate lyase (ACLY) using HepaRG (AID 2283466). A digest of the protocol: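 Differentiated HepaRG cells exposed 48 h in serum-free induction medium to eight half-log concentrations up to 100 uM in 0.5% DMSO, duplicates. Transcript measured by Fluidigm TaqMan qRT-PCR, normalized to ACTB, GAPDH, POLR2A; bidirectional fit versus DMSO.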

Read-out in assay [12]: Peroxisomal acyl-coenzyme A oxidase 1 (ACOX1) gene, ACOX1 (gene 51)
Description: LTEA_HepaRG_ACOX1: Life Technologies and Expression Analysis (LTEA) Assay for Peroxisomal acyl-coenzyme A oxidase 1 (ACOX1) gene using HepaRG (AID 2283467). A digest of the protocol:
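HepaRG cells, plated 48 h then switched to serum-free induction medium, were exposed in duplicate for 48 h to 8-point half-log concentrations up to 100 uM in 0.5% DMSO. ACOX1 mRNA was measured by qRT-PCR, normalized to ACTB/GAPDH/POLR2A, and fitted bidirectionally versus DMSO.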

Read-out in assay [13]: Alkaline Phosphatase, Placental (ALPP) gene, ALPP (gene 250)
Description: LTEA_HepaRG_ALPP: Life Technologies and Expression Analysis (LTEA) Assay for Alkaline Phosphatase, Placental (ALPP) gene using HepaRG (AID 2283468). A digest of the protocol: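 ALPP transcript level, measured by qRT-PCR and normalized to three housekeeping genes (ACTB, GAPDH, POLR2A), after 48 h dosing of differentiated HepaRG in serum-free induction medium. Top concentration 100 uM with half-log dilutions (8 points, 0.5% DMSO, duplicates); bidirectional fitting relative to DMSO.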

Read-out in assay [14]: Bcl-2 (BAD) gene, BAD (gene 572)
Description: LTEA_HepaRG_BAD: Life Technologies and Expression Analysis (LTEA) Assay for Bcl-2 (BAD) gene using HepaRG (AID 2283469). A digest of the protocol:
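Differentiated HepaRG cells were exposed in duplicate in 0.5% DMSO for 48 h to eight-point half-log concentrations up to 100 uM. BAD mRNA was measured by Fluidigm TaqMan qRT-PCR, normalized to ACTB, GAPDH and POLR2A, and fitted bidirectionally against DMSO.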

Read-out in assay [15]: Bcl-2 (BAX) gene, BAX (gene 581)
Description: LTEA_HepaRG_BAX: Life Technologies and Expression Analysis (LTEA) Assay for Bcl-2 (BAX) gene using HepaRG (AID 2283470). A digest of the protocol:
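Differentiated HepaRG cells exposed 48 h in serum-free induction medium, eight half-log concentrations from 100 uM, in duplicate, 0.5% DMSO vehicle. BAX mRNA by TaqMan qRT-PCR, normalised to ACTB, GAPDH and POLR2A.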

Read-out in assay [16]: Alpha-fetoprotein (AFP) gene, AFP (gene 174)
Description: LTEA_HepaRG_AFP: Life Technologies and Expression Analysis (LTEA) Assay for Alpha-fetoprotein (AFP) gene using HepaRG (AID 2283472). A digest of the protocol: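 Differentiated human HepaRG cells exposed 48 h in serum-free induction medium, 8-point half-log series from 100 uM in 0.5% DMSO, duplicate. AFP mRNA by qRT-PCR, normalized to ACTB, GAPDH, POLR2A; bidirectional fit vs DMSO.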

Read-out in the next assay: BCL2L11 (gene 10018)
The assay is described as follows: LTEA_HepaRG_BCL2L11: Life Technologies and Expression Analysis (LTEA) Assay for Bcl-2 (BCL2L11) gene using HepaRG (AID 2283473). A digest of the protocol: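 BCL2L11 transcript levels are measured by Fluidigm qRT-PCR, normalized to three housekeeping genes. HepaRG cultures were plated 48 h, then treated 48 h with test chemical (top 100 uM, half-log, 0.5% DMSO vehicle); curves were fitted bidirectionally against DMSO.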

Read-out in assay [17]: Apolipoprotein A-V (APOA5) gene, APOA5 (gene 116519)
Description: LTEA_HepaRG_APOA5: Life Technologies and Expression Analysis (LTEA) Assay for Apolipoprotein A-V (APOA5) gene using HepaRG (AID 2283474). A digest of the protocol: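 APOA5 transcript levels were quantified by qRT-PCR, normalized to three housekeeping genes, after 48 h chemical treatment of HepaRG cells (8 points, 100 uM maximum, half-log steps, 0.5% DMSO). Curves fitted in both directions against vehicle.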

Sequence of Broad substrate specificity ATP-binding cassette transporter ABCG2 (Homo sapiens) (Q9UNQ0 whole entry, looked up): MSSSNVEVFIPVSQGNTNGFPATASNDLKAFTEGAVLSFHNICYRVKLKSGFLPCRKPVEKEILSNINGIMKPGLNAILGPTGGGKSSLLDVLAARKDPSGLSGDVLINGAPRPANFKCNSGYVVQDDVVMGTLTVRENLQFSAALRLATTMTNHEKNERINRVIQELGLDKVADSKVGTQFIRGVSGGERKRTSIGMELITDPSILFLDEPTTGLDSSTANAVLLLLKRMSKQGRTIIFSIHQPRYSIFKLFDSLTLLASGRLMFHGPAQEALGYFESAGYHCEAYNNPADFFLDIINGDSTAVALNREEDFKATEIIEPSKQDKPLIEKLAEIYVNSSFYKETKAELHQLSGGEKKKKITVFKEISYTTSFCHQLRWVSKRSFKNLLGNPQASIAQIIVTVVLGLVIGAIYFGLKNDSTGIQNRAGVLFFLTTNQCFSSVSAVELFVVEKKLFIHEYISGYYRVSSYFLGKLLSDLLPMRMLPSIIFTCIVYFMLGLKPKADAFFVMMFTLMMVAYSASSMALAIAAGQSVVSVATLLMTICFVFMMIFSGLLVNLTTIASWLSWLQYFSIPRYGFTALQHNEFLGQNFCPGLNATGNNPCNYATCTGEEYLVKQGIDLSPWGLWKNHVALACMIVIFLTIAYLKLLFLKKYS

The AC50 is the concentration giving half of the maximal activity seen. As for `CCOC(=O)O[C@H](C)OC(=O)c1ccc2c(c1)cc(C(=O)NC1CCN(C(C)C)CC1)n2Cc1cc(-c2ccc(Cl)s2)on1`, the molecule was called inactive in [1], in [2], in assay [3], in assay [4], in assay [5] and in assay [6]. Besides, the molecule was called inactive in [7], in assay [8], in [9], in assay [10], in [11] and in assay [12]. The outcome (in [14]; in [15]; in assay [16]; with BCL2L11 (gene 10018); in [17]) was inactive. Also, in [13], the concentration at half-maximal activity (AC50) is 16.9 µM (active).
Regarding `c1ccc2n[nH]nc2c1`, the result in assay [1], in [2], in assay [3], in assay [4], in assay [5] and in assay [6] was inactive. For the same molecule, the molecule was classed as inactive in [7], in [8], in assay [9], in assay [10], in [11] and in assay [12]. The outcome (in [13]; in assay [14]; in assay [15]; in assay [16]; with BCL2L11 (gene 10018); in assay [17]) was inactive.
For `CCCCCCCCOC(=O)c1cc(O)c(O)c(O)c1`, the molecule was classed as inactive in assay [1], in assay [2], in assay [3], in assay [4], in [5] and in assay [6]. In addition, the call in assay [7], in assay [8], in assay [9], in [10], in [11] and in assay [12] was inactive. Further, the result (in assay [14]; in [15]; in assay [16]; in the assay with BCL2L11 (gene 10018); in [17]) was inactive. In assay [13], the AC50 was 11.5 µM (active).
Consider `CC[C@@H]1C[C@H](N(Cc2cc(C(F)(F)F)cc(C(F)(F)F)c2)C(C)=O)c2cc(C(F)(F)F)ccc2N1C(=O)OC(C)C`, for which the result in assay [1], in assay [2], in assay [3], in assay [4], in assay [6] and in assay [7] was inactive. Also, the call in assay [8], in [10], in assay [11], in assay [12], in assay [13] and in assay [14] was inactive. Also, the outcome (in assay [15]; in [16]; with BCL2L11 (gene 10018); in assay [17]) was inactive. The figures for the AC50 in assay [5] and in [9] were 0.429 µM (active) and 0.737 µM (active), respectively.
